Where “and” joins values, the source holds several entries; their conditions need not be identical. Identical values can stand only once. Screen size: about 340,000 compounds; about 120 (0.035%) were called active. The entries come from a sample that favours actives as a whole. Values without a mark were called inactive.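 Rule for the calls: active = mean replicate inhibition at least 50% and at least half of replicates individually reaching 50%; inconclusive = only one of the two criteria met; inactive = neither criterion met.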
assay: E. coli Tat export inhibitors, primary screen, MC4100, TorA-mCherry reporter, fluorescence, single point (AID 488895); settings: at 10 µM, active compounds read high;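 note: exported cargo escapes ClpAP degradation while cytoplasmic cargo is degraded and loses fluorescence; 0% = median of neutral control wells and 100% = median of NaSCN control wells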

SMILES | inhibition
CCn1ccnc1CN1CCCC(C(=O)c2ccc3c4c(cccc24)CC3)C1 (centres undefined) | -0.858%
O=C1OCC2=C1C(c1ccc(Cl)cc1)c1cc3c(cc1O2)OCO3 (centres undefined) | 2.92%
Cc1ccc(NC(=S)NC(NC(=O)Cc2cccc3ccccc23)C(Cl)(Cl)Cl)cc1 (centres undefined) | -13%
Cc1oc2cc3oc(=O)ccc3cc2c1C | -9.08%
O=C(/C=N/O)Nc1ccccc1 | 1.32%
COc1ccc(NC(=O)c2cc([N+](=O)[O-])ccc2NC(=O)CNC2CCCCC2C)c(OC)c1 (centres undefined) | 3.4%
COCCCn1c(SCc2cccc(OC)c2)nc2cc(OC)c(OC)cc2c1=N | 8.62%
CCn1c(CC(=O)Nc2ccccc2)nnc1SCC(=O)N1CCOCC1 | -5.24%
COc1cc2c(cc1OC)C(c1ccccc1Br)NC(=O)C2 (centres undefined) | 4.97%
CCc1ccc(NC(=O)c2ccc(Cn3cc([N+](=O)[O-])cn3)cc2)cc1 | 1.09%
COc1cccc(-c2ccc(SCC(=O)N3CCN(c4ccccc4)CC3)nn2)c1 | 2.75%
COCCCNC(=O)C1CC(=O)N(CCc2ccccc2)C1 (centres undefined) | 4.61%
Cc1ccc(NC(=S)N(CCN(C)C)Cc2cccs2)cc1C | -0.631%
CCOc1ccc(CCNC(=O)C2CCN(c3ccc(N4CCOCC4)nn3)CC2)cc1OCC | -3.82%
COc1ccc(C2NCCCC2c2ccccc2)cc1 (centres undefined) | 0.669%
O=C(/C=C/Nc1ccc(S(=O)(=O)Nc2cnc3ccccc3n2)cc1)c1cccnc1 | -0.716%
CCCOc1ccc2c3c(c(=O)oc2c1OCCC)CCC3 | 14.7%
COC(=O)c1c(C)oc(C)c1S(=O)(=O)Nc1ccc(C(C)C)cc1 | 8.29%
Cc1cc(N2CCCC2=O)cc(C)c1S(N)(=O)=O | -6.67%
CCCCNC(=O)c1cn(CC)c2cc(N3CCN(C(=O)c4ccco4)CC3)c(F)cc2c1=O | -4.43%
CNC(=O)c1nnc(Cc2ccc(Cl)cc2)o1 | -1.7%
C=CCN(CC=C)CCOc1ccccc1[N+](=O)[O-] | -4.39%
NC(=O)CCC(NS(=O)(=O)c1ccc(Cl)cc1)C(=O)NCc1ccccc1Cl (centres undefined) | -7.83%

SMILES | inhibition
CCC(C)(C(=O)NC1CCCCC1)N(C)C(=O)c1ccc2c(c1)OCO2 (centres undefined) | 4.87%
C=CCSC(CC)(CC)C(N)=O | -4.28%
CCc1c(O)cc2n(c1=O)-c1ccccc1C2(C)C | -2.57%
CCN(C(=O)c1cc([N+](=O)[O-])ccc1NCc1cccnc1)c1ccccc1 | -1.18%
NS(=O)(=O)c1cc(C(=O)OCC(=O)NNC(=O)c2ccccc2)ccc1Cl | -3.95%
CCN(CCn1cccn1)Cc1nc(-c2ccc(C(=O)OC)cc2)no1 | 0.0185%
COc1ccccc1C(=O)N/C(=C/c1ccc2c(c1)OCO2)C(=O)Nc1cccc(C(=O)O)c1 | 0.855%
COc1cc(NS(=O)(=O)c2ccc(NC(=O)c3ccc([N+](=O)[O-])cc3)cc2)ncn1 | -6.48%
COC(=O)C1CCN(CC(N)=O)CC1 | -3.53%
Cn1ccc(=Nc2ccc(NC(=O)c3ccc(N=c4ccn(C)c5ccc([N+](=O)[O-])cc45)cc3)cc2)cc1 | 112% (active)
CC(C)CN(CC(C)C)C(=O)CN1c2cccc3cccc(c23)S1(=O)=O | 0.144%
CN1CC(=O)N=C1N | -7.3% and -13.2%
Cc1ccc(/C=N/NC(=O)COc2ccccc2-c2ccccc2)cc1 | 0.565%
O=C(NCCO)C(=O)NCC(c1ccc2c(c1)OCO2)N1CCN(c2ccc(F)cc2)CC1 (centres undefined) | 0.936%
Cc1noc(C)c1CSCC(=O)Nc1ccc(Br)cc1Cl | -0.881%
O=P(O)(CP(=O)(c1ccccc1)c1ccccc1)c1ccccc1O | -10.9%
Cc1ccc(S(=O)(=O)N2CCN(C(=O)COC(=O)CNC(=O)c3ccc(C(C)(C)C)cc3)CC2)c(C)c1 | 6.64%
C=CCn1c(SCC(=O)Nc2ccc(NC(C)=O)cc2)nc2sc(C)c(C)c2c1=O | -0.334%
CN(CC1CCCO1)S(=O)(=O)c1ccc(C(=O)Nc2ccc([N+](=O)[O-])cc2)cc1 (centres undefined) | -6.82%
COCCCNC(=O)C1CC(=O)N(CCc2ccc(F)cc2)C1 (centres undefined) | 3.6%
COc1ccc(NC(=O)CSc2nc(NS(=O)(=O)c3ccc(C)cc3)cc(=O)[nH]2)cc1 | 0.509%
O=C1C=C(c2cccc(Br)c2)C[C@@H](c2ccc(F)cc2)C1 | 18.1%
CCn1cc(/C=C(\NC(=O)c2cc(OC)c(OC)c(OC)c2)C(=O)N2CCN(C)CC2)c2ccccc21 | 6.75%

SMILES | inhibition
CC(=O)N1CCN(CC(c2ccccc2)c2ccccc2)CC1 | -7.44%
CC1CCCCC1NC(=O)Cn1c(=O)cnc2ccccc21 (centres undefined) | 2.53%
CN(CCc1ccccc1)C(=O)c1cccc(NC(=O)Cc2cccc(NC(=O)C3CCCN(C(=O)C4CCC4)C3)c2)c1 (centres undefined) | 2.65%
COc1cccc(CCNC(=O)COc2cccc3c2OC(C)(C)C3)c1 | -3.07%
O=C(O)CCc1nc2cc(Cl)ccc2n(Cc2ccccc2)c1=O | 3.23%
COc1ccccc1NC(=S)N1CCN(c2ccc(F)cc2)CC1 | 1.21%
CCc1nc(C)cn1S(=O)(=O)c1cc([N+](=O)[O-])ccc1Cl | -13.2%
O=C(NC(C(=O)NCCN1CCOCC1)C12CC3CC(CC(C3)C1)C2)C1CCCCC1 (centres undefined) | 6.49%
COC(=O)/C=C(\Oc1ccccc1)C1(O)CCCCC1 | -5.03%
CCC(C)Sc1nc(C)nc2c1c(=O)n(C)c(=O)n2C (centres undefined) | -2.92%
Cc1cc(C(F)F)n2nc(C(=O)Nc3ccc(S(=O)(=O)NC45CC6CC(CC(C6)C4)C5)cc3)nc2n1 | 10.1%
Cc1cc(S(=O)(=O)NCc2ccccn2)c(Cl)cc1Cl | -16.8%
O=C1NCCn2nc3ccccc3c21 | -31.2%
CC(NC(=O)COc1cccnc1[N+](=O)[O-])c1ccc(Cl)cc1Cl (centres undefined) | -4.49%
CC1Cc2ccccc2N1C1=CC(=O)CC(C)(C)C1 (centres undefined) | -0.619%
CC(C)(C)c1ccc(/C=C/C(=O)NC2CCS(=O)(=O)C2)cc1 (centres undefined) | 0.013%
CC(=O)c1ccc(NC(=O)C(C)OC(=O)c2ccc(NS(=O)(=O)c3ccc4[nH]c(=O)[nH]c4c3)cc2)cc1 (centres undefined) | -1.62%
COCCCNC(=O)CCc1nc2cccnc2n1Cc1ccc(OC)cc1 | 5.25%
CC(N)C12CC3CC(CC(O)(C3)C1)C2 (centres undefined) | -2.5%
Cc1ccc(SCC(=O)c2cc(C)c(OC(=S)N(C)C)c(C)c2)cc1 | 5.72%
COC(=O)c1c(C(=O)OC)c(-c2cccc(C)c2)n2c1CS(=O)C2 (centres undefined) | 4.25%
O=C(CNC(=O)OCc1ccccc1)NC1CCCCNC1=O (centres undefined) | 10.8%
CC[C@]12c3[nH]c4cc(CCC(=O)N(C)C)ccc4c3CCN1C(=O)[C@@H](CC(=O)NCCCN(C)C)C[C@@H]2C(=O)N1CCN(C(=O)c2ccco2)CC1 | -1.81%

SMILES | inhibition
O=C(CCc1[nH]c2ccccc2c1Sc1ccccc1)N(CCO)CCO | -4.7%
CC1C(=O)Nc2ccc(S(=O)(=O)N3CCN(c4ccccc4F)CC3)cc2NC1=O (centres undefined) | 2.39%
COCCNc1nc(N)c([N+](=O)[O-])c(NCCO)n1 | -3.96%
CCCCCCCCCCCCC(NC(C)=O)(C(=O)OCC)C(=O)OCC | 7.11%
O=C(c1cc2ccccc2s1)N1CCN(c2ccccn2)CC1 | -5.47%
CN1CCN(c2cc3c(cc2F)c(=O)c(C(=O)O)cn3CCF)CC1 | 81.7% (active)
COc1ccc(-c2nn(C)c(=O)c3ccccc23)cc1CNC(=O)C1CCCCC1 | 5.51%
c1ccc2c(-c3nn4nnnc4c4ccccc34)cccc2c1 | 13.5%
CCOC(=O)N1CCN(C(=O)c2ccccc2N(Cc2ccccc2)S(=O)(=O)c2ccc(OC)cc2)CC1 | -2.32%
CC(C)C(=O)Nc1ccc2c(c1)oc1ccccc12 | -2.62%
CC(=O)NC(=S)NNC(=O)c1ccc(Br)cc1 | 10.8%
COc1cc(C2C(C#N)=C(C)NC3=C2C(=O)CC(C)(C)C3)ccc1O (centres undefined) | 4.04%
O=C(CCc1nnc2ccc(NCc3ccccc3Cl)nn12)NCC1CCN(C2CCCC2)C1 (centres undefined) | 1.11%
CCN1CCN(C(=O)N[C@@H](C(=O)N[C@@H]2C(=O)N3C(C(=O)O)=C(CSc4nnnn4C)CS[C@H]23)c2ccc(O)cc2)C(=O)C1=O | -0.914%
Cc1ccc(C(=O)NC2CCCC(C)C2C)cc1S(=O)(=O)N1CCCCC1 (centres undefined) | -3.8%
CCCn1c(SCC(=O)c2ccc3c(c2)OCCO3)nnc1C(C)C | 1.9%
O=C1CCC/C(=N\NC(=O)NC2CCCCC2)C1 | 4.42%
CCC(C)NC(=O)C1c2ccccc2C(=O)N1Cc1ccccc1 (centres undefined) | -2.59%
O=C(NCc1ccco1)c1ccc(NS(=O)(=O)c2cccc([N+](=O)[O-])c2)cc1 | -12.7%
Cc1noc(C)c1COc1cccc(C(=O)Nc2cccnc2)c1 | 11.3%

From PubChem BioAssay AID488895 (Broad Institute, 2010)
